Assay results reported in PubChem BioAssay (NCATS).
A number with no mark means an inactive call. Results filed as inconclusive are left out. Where a call stands in place of a potency, no number is given. The source made the active and inactive calls. Unless noted, calls come from the whole dose curve; as a rule, active = well fitted curve in the direction sought with a large enough effect; inconclusive = small, poorly fitted or top-dose-only effect, or another doubt; inactive = no such curve, though single readings can be large; an effect the other way counts as inactive or inconclusive.

Columns and labels:
[1] = qHTS for Inhibitors of Plasmodium falciparum (DD2) proliferation (AID 504314);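 note: parasite DNA measured by SYBR Green fluorescence after red cell lysis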; details: P. falciparum Dd2 in erythrocytes, SYBR Green growth, 72 h; series mostly up to 6.11 µM
How it was run: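 Infected RBCs, 0.3% parasitemia, 2.5% Hct; compound 72 h, 37C/5% CO2; lyse + SYBR Green I, RT overnight, dark; read ex485/em535; normalize to DMSO and artemisinin 0.29 uM.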

[2] = qHTS for Inhibitors of Plasmodium falciparum (GB4) proliferation (AID 504315); note: nearly all actives have a fitted effect of over 50% in size; details: P. falciparum GB4 in erythrocytes, SYBR Green DNA, 72 h; series mostly up to 6.7 µM
How it was run: (§1)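 Erythrocytes infected with P. falciparum line (0.3% parasitemia, 2.5% hematocrit final) incubated with compounds 72 h at 37 °C, 5% CO2; SYBR Green lysis buffer added, fluorescence read next day. Normalized to 0.29 uM artemisinin and DMSO.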

[3] = qHTS for Inhibitors of Plasmodium falciparum (CP250) proliferation (AID 504320); details: P. falciparum CP250 in erythrocytes, SYBR Green DNA, 72 h; series mostly up to 6.7 µM
How it was run: as §1

[4] = target: Atrial natriuretic peptide receptor 1 (Homo sapiens) (UniProt P16066); assay: Natriuretic polypeptide receptor (hNpr1) antagonism - Pilot CMLD screen (AID 1347052; calls by dose curve;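 note: HEK293 cells with hNpr1 stimulated by hNppA peptide at 0.1 nM; cGMP level read as GloSensor luciferase luminescence after agonist stimulation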); details: HEK293 hNpr1 GloSensor cGMP luminescence, ANP-stimulated; series mostly up to 9.22 µM
Sequence of Atrial natriuretic peptide receptor 1 (Homo sapiens) (P16066 whole entry, looked up): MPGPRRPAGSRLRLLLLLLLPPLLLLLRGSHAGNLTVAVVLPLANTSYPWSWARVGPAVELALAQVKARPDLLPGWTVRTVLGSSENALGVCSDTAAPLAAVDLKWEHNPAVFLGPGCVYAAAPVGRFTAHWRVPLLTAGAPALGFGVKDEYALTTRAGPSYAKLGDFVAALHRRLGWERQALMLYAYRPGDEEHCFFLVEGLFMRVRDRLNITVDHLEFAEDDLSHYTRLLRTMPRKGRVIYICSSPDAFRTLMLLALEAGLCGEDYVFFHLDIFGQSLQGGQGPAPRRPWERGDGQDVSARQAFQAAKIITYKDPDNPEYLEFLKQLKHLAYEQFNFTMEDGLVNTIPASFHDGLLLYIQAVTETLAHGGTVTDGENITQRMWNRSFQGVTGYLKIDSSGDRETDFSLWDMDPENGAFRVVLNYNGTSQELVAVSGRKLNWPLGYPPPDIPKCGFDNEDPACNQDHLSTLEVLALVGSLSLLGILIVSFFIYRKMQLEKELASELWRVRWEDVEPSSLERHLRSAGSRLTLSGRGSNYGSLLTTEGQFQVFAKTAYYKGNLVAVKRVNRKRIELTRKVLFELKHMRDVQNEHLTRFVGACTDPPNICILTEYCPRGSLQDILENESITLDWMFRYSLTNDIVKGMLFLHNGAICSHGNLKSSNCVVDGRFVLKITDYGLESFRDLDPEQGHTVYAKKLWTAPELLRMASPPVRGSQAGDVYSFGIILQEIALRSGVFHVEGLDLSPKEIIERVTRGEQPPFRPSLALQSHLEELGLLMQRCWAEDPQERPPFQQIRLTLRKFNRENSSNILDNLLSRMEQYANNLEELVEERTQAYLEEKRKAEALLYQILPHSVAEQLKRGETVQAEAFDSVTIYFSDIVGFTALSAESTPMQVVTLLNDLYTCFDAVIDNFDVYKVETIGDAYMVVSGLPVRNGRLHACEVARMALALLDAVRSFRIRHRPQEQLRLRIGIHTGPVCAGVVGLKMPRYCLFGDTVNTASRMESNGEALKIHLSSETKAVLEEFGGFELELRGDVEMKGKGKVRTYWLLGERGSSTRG

[5] = qHTS for Inhibitors of Plasmodium falciparum (7G8) proliferation (AID 504316); note: nearly all actives have a fitted effect of over 65% in size; details: P. falciparum 7G8 in erythrocytes, SYBR Green DNA, 72 h; series mostly up to 6.7 µM
How it was run: as §1

[6] = qHTS for Inhibitors of Plasmodium falciparum (HB3) proliferation (AID 504318); note: nearly all actives have a fitted effect of over 60% in size; details: P. falciparum HB3 in erythrocytes, SYBR Green DNA, 72 h; series mostly up to 7.21 µM
How it was run: as §1

[7] = target: Cytochrome P450 3A4 (Homo sapiens) (UniProt P08684); assay: qHTS Assay for Activators of Cytochrome P450 3A4 (AID 885); details: recombinant CYP3A4, Luciferin-PPXE luminescence, 60 min; series mostly up to 57.1 µM; note: nearly all actives have a fitted effect of over 65% in size
Sequence of Cytochrome P450 3A4 (Homo sapiens) (P08684 whole entry, looked up): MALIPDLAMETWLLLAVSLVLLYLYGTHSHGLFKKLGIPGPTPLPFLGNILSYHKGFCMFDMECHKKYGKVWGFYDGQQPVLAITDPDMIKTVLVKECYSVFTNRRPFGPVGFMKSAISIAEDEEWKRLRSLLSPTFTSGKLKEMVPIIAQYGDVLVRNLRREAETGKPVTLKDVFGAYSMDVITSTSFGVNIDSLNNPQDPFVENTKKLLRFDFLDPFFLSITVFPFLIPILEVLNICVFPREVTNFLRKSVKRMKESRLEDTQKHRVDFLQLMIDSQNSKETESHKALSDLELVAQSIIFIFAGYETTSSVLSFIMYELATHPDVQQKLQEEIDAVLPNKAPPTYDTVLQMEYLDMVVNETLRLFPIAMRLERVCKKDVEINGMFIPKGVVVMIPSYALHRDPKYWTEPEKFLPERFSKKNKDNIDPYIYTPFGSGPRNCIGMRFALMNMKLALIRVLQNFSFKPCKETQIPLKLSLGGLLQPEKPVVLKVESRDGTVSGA
How it was run: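 Signal was normalized against complete inhibition by 57 uM ketoconazole. The reaction used 20nM CYP3A4 with 25uM Luciferin-PPXE, 10-min compound preincubation and a 60-min NADPH-supported step at RT.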

[8] = target: Cytochrome P450 2C19 (Homo sapiens) (UniProt P33261); assay: qHTS Assay for Inhibitors and Substrates of Cytochrome P450 2C19 (AID 899); details: recombinant CYP2C19, luciferin-H EGE luminescence; series mostly up to 57.1 µM; note: potency is the fitted concentration of half-maximal effect; nearly all actives have a fitted effect of over 60% in size
Sequence of Cytochrome P450 2C19 (Homo sapiens) (P33261 whole entry, looked up): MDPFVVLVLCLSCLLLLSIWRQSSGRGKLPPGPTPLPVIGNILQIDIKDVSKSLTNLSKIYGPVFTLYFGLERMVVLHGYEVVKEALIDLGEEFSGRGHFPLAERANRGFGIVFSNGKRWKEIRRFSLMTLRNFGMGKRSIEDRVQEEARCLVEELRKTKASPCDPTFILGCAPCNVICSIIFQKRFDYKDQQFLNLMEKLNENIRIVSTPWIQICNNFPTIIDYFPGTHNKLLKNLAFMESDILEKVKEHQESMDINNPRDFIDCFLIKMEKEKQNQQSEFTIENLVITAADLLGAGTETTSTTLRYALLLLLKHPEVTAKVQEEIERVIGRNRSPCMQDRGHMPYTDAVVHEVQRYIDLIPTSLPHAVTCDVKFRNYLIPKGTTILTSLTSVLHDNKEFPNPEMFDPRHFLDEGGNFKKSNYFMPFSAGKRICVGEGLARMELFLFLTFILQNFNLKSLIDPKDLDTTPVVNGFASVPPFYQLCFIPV
How it was run: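 Luminescent read-out of luciferin formed from Luciferin-H EGE (10uM, equal to KM). Enzyme 5nM in 50mM KPO4; compound added, 10 min at 37C, then NADPH regenerating system for 60 min at 37C. Full inhibition defined by 57uM ketoconazole.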

[9] = target: Cytochrome P450 3A4 (Homo sapiens) (UniProt P08684); assay: qHTS Assay for Inhibitors and Substrates of Cytochrome P450 3A4 (AID 884); details: recombinant CYP3A4, Luciferin-PPXE luminescence; series mostly up to 57.1 µM; note: potency is the fitted concentration of half-maximal effect; nearly all actives have a fitted effect of over 50% in size
How it was run: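 20 nM human CYP3A4 with 25 uM Luciferin-PPXE (at KM) in 200 mM KPO4, preincubated 10 min with compound; NADPH regeneration started a 60 min RT reaction. Luciferin detected by luminescence, normalized to 57 uM ketoconazole as full inhibition.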

## COc1ccc(C=CNC(=O)c2ccc(OC)cc2)cc1
[1]
  Potency: inactive
[2]
  Potency: inactive
[3]
  Potency: inactive
[4]
  Potency: inactive

## C=CC1=C2C=C(C3CC3)N(CCN3CCOCC3)C=C2C(=O)C(C)(OC(=O)c2ccco2)C1=O (stereo unspecified)
[1]
  Potency: inactive
[5]
  Potency: inactive
[6]
  Potency: inactive
[3]
  Potency: inactive
[4]
  Potency: inactive

## COC(=O)[C@@H]1C=C[C@H](C)[C@H](CCOc2ccccc2)O1
[1]
  Potency: inactive
[2]
  Potency: inactive
[3]
  Potency: inactive
[4]
  Potency: inactive

## CCCCCCC1=Cc2cc(OC)c(OC)cc2C(C(C(C)=O)C(=O)OCC)O1 (stereo unspecified)
[7]
  activity change, positive = activation: -42.2% [at 11.4 µM]
[8]
  Potency: 1.58 µM (active)
[1]
  Potency: inactive
[2]
  Potency: inactive
[3]
  Potency: inactive
[4]
  Potency: inactive

## COC1=C[C@H](C(=O)N2CCCC2)[C@H](C)[C@@H](c2ccccc2)CC1=O
[1]
  Potency: inactive
[2]
  Potency: inactive
[3]
  Potency: inactive
[4]
  Potency: inactive

## COc1ccc2c(c1)[C@H](C=Cc1ccccc1)[C@@H]([C@H](O)CO)O2
[1]
  Potency: inactive
[2]
  Potency: inactive
[3]
  Potency: inactive
[4]
  Potency: inactive

## COC(=O)N[C@@H](C=Cc1ccccc1)C[N+](=O)[O-]
[1]
  Potency: inactive
[2]
  Potency: inactive
[3]
  Potency: inactive
[4]
  Potency: inactive

## CC(C)OC(=O)[C@H](C)NC(=O)N1CCc2nc(-c3ccccc3)c3c(c2C1)CO[C@@H](C)C3
[1]
  Potency: inactive
[2]
  Potency: inactive
[3]
  Potency: inactive
[4]
  Potency: inactive

## C[C@@H]1CC[C@H]2C(=O)N(Cc3cccc([N+](=O)[O-])c3)C[C@H](O)CN2[C@@H]1c1cccc(Br)c1
[1]
  Potency: inactive
[2]
  Potency: inactive
[3]
  Potency: inactive
[4]
  Potency: inactive

## C=C(C)C(=O)C=Cc1ccc(Br)cc1
[1]
  Potency: inactive
[5]
  Potency: inactive
[4]
  Potency: inactive

## COC(=O)C1=C(C(=O)OC)[C@@H]2N(C)c3ccccc3[C@@]23CCC(=O)N(CC(C)C)C3=N1
[1]
  Potency: inactive
[2]
  Potency: inactive
[3]
  Potency: inactive
[4]
  Potency: inactive

## CC(C)=CCC12CC3[C@@H](O)C(C(=O)c4ccccc4)(C1=O)C(=O)C(CC=C(C)C)(C2=O)C3(C)C (stereo partly specified)
[1]
  Potency: inactive
[5]
  Potency: inactive
[4]
  Potency: inactive

## CCCC[C@]12Cc3cc(C#N)ccc3[C@H](O1)c1c(cc(C)n(-c3ccccc3)c1=O)O2
[1]
  Potency: inactive
[2]
  Potency: inactive
[3]
  Potency: inactive
[4]
  Potency: inactive

## COC(=O)CC=C1c2ccccc2C[C@H](OC)[C@@H]1C
[1]
  Potency: inactive
[2]
  Potency: inactive
[3]
  Potency: inactive
[4]
  Potency: inactive

## COC(=O)[C@@H]1[C@@H](c2ccccc2)NC(=O)N(CCc2cc(OC)c(OC)c(OC)c2)[C@@H]1C
[1]
  Potency: inactive
[2]
  Potency: inactive
[3]
  Potency: inactive
[4]
  Potency: inactive

## CCN1C(=NCCCOC(C)C)N[C@@H](CCc2ccccc2)[C@H](C(=O)OC)[C@H]1C
[1]
  Potency: inactive
[5]
  Potency: inactive
[6]
  Potency: inactive
[4]
  Potency: inactive

## C=CC[C@@]1(c2ccc(OC)cc2)Oc2ccccc2C2=NCCN=C21
[1]
  Potency: inactive
[2]
  Potency: inactive
[3]
  Potency: inactive
[4]
  Potency: inactive

## CC1(OC(=O)c2ccc(Cl)nc2)C(=O)Cc2cc(-c3ccsc3)ncc2C1=O (stereo unspecified)
[1]
  activity, negative = inhibition: -1.5% [at 1.12 µM]
[2]
  Potency: inactive
[3]
  Potency: inactive
[4]
  Potency: inactive

## COC(=O)C1=C(C(=O)OC)[C@@H]2Nc3ccccc3[C@@]23C[C@@H](C(=O)OC)N(C(=O)N2CCNC2=O)C3=N1
[1]
  Potency: inactive
[2]
  Potency: inactive
[3]
  Potency: inactive
[4]
  Potency: inactive

## CC(C)CON=C1C[C@@H](O)[C@@H](O)[C@@H]2[C@H]3C(=O)N(Cc4ccc5c(c4)OCO5)C(=O)[C@@H]3CC[C@@H]12
[1]
  Potency: inactive
[2]
  Potency: inactive
[3]
  Potency: inactive
[4]
  Potency: inactive

## COc1ccc(-c2cnnc(CCCn3ccnc3-c3ccccc3)n2)cc1
[9]
  Potency: 6.31 µM (active)
[7]
  activity change, positive = activation: -71.9% [at 11.4 µM]
[1]
  Potency: inactive
[2]
  Potency: inactive
[4]
  Potency: inactive

## COC(=O)[C@]1(C=C2c3ccccc3C[C@H](OC)[C@@H]2C)[C@@H]2CC=C[C@@H]21
[1]
  Potency: inactive
[2]
  Potency: inactive
[3]
  Potency: inactive
[4]
  Potency: inactive

## CC(CCC(=O)OC[C@H]1O[C@H](C#Cc2ccccc2)C=C[C@H]1Oc1ccc(C)cc1)=NO[C@H](C)c1cn([C@H](CO)Cc2ccccc2)nn1
[1]
  Potency: inactive
[2]
  Potency: inactive
[3]
  Potency: inactive
[4]
  Potency: inactive

## COC(=O)C1=C(C(=O)OC)[C@@H]2N(C)c3ccccc3[C@@]23C[C@@H](C(=O)OC)N(C(=O)NC(C)(C)C)C3=N1
[1]
  Potency: inactive
[5]
  Potency: inactive
[6]
  Potency: inactive
[4]
  Potency: inactive

## CCO[C@H](c1cc(OC)cc([N+](=O)[O-])c1OC)[C@H](C)[C@@H](OC)[C@H](C)C=CCC(=O)OC
[1]
  Potency: inactive
[5]
  Potency: inactive
[4]
  Potency: inactive

## COC(=O)C[C@H]1c2ccccc2C2=C(C[C@@H](C)[C@H]3C(=O)NC(=O)[C@@H]23)N1C(=O)OC
[1]
  Potency: inactive
[5]
  Potency: inactive
[6]
  Potency: inactive
[3]
  Potency: inactive
[4]
  Potency: inactive

## CCOC(=O)CNC(=O)O[C@@H]1C(=O)c2cc(OC)ccc2O[C@H]1c1cccc(OC)c1
[1]
  Potency: inactive
[5]
  Potency: inactive
[6]
  Potency: inactive
[3]
  Potency: inactive
[4]
  Potency: inactive

## CCOC(=O)OC[C@H]1O[C@H](c2cc(C)cc(C)c2)C=C[C@H]1OC(=O)OCC
[1]
  Potency: inactive
[5]
  Potency: inactive
[6]
  Potency: inactive
[3]
  Potency: inactive
[4]
  Potency: inactive

## CCCCC1=CC2=C(c3ccco3)C(=O)C(C)(OC(=O)c3ccc(OC)cc3)C(=O)C2=CN1CCCN(CC)CC (stereo unspecified)
[1]
  Potency: inactive
[5]
  Potency: inactive
[6]
  Potency: inactive
[3]
  Potency: inactive
[4]
  Potency: inactive

## O=C1OCCC=C1C(O)CCc1ccccc1 (stereo unspecified)
[1]
  Potency: inactive
[5]
  Potency: inactive
[6]
  Potency: inactive
[3]
  Potency: inactive
[4]
  Potency: inactive

## CCOC(=O)[C@@]1([C@@H](NC(=O)OC)c2cccc(C)c2)CCCC1=O
[1]
  Potency: inactive
[5]
  Potency: inactive
[6]
  Potency: inactive
[3]
  Potency: inactive
[4]
  Potency: inactive

## COC(=O)[C@H]1[C@H](CCc2ccccc2)NC(=O)N(Cc2ccccc2)[C@H]1C
[1]
  Potency: inactive
[5]
  Potency: inactive
[6]
  Potency: inactive
[3]
  Potency: inactive
[4]
  Potency: inactive

## CC(=O)OC[C@H]1O[C@H](CC=NO[C@H](C)c2cn([C@H](CO)Cc3ccccc3)nn2)C=C[C@@H]1OC(C)=O
[1]
  Potency: inactive
[5]
  Potency: inactive
[6]
  Potency: inactive
[3]
  Potency: inactive
[4]
  Potency: inactive

## CCOC(=O)NN=C1C[C@@H](O)[C@@H](O)[C@@H]2[C@H]3C(=O)N(Cc4ccc5c(c4)OCO5)C(=O)[C@@H]3CC[C@H]12
[1]
  Potency: inactive
[5]
  Potency: inactive
[6]
  Potency: inactive
[3]
  Potency: inactive
[4]
  Potency: inactive

## COC(=O)NC(c1ccccc1)C1(C(=O)OC)C(=O)Cc2ccccc21 (stereo unspecified)
[1]
  Potency: inactive
[5]
  Potency: inactive
[6]
  Potency: inactive
[3]
  Potency: inactive
[4]
  Potency: inactive

## CCCCC1=CC2=C(c3ccco3)C(=O)C(C)(OC(=O)c3ccc(OC)cc3)C(=O)C2=CN1Cc1ccccc1 (stereo unspecified)
[1]
  Potency: inactive
[5]
  Potency: inactive
[6]
  Potency: inactive
[3]
  Potency: inactive
[4]
  Potency: inactive

## CCOC(=O)C1=CN(CCC=C(C)C)C(=O)NC1c1ccccc1 (stereo unspecified)
[1]
  Potency: inactive
[5]
  Potency: inactive
[6]
  Potency: inactive
[3]
  Potency: inactive
[4]
  Potency: inactive
